Screening results as filed in PubChem BioAssay.
KB-3-1 cytotox: KB-3-1 parental cell cytotoxicity. KB-3-1 viability, CellTiter-Glo ATP luminescence, 72 h. Potency, µM (highest dose often 46.1 µM), hits mostly cytotoxic. AID 1347075. 400,000 compounds, 1.4% hits; note: nearly all actives have a fitted effect of over 60% in size
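Viability of parental KB-3-1 cells, measured by CellTiter-Glo luminescence, followed a 72 h incubation at 37 °C with pinned compounds in phenol-red-free DMEM containing 10% FBS.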
TDP1 cell CPT: growth inhibition of DT40 Tdp1-/-;hTDP1 cells with camptothecin (screen for TDP1 inhibitors); 420,000 compounds, 12% hits; chicken DT40 Tdp1-/-;hTDP1 cells + 20 nM CPT, ATP luminescence, 48 h; Potency, µM (top dose mostly 46.2 µM), most hits filed as inhibitors; note: nearly all actives have a fitted effect of over 55% in size
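Chicken DT40 Tdp1-/- cells complemented with human TDP1, 400 cells/well, exposed to compounds plus 20 nM camptothecin for at least 48 h at 37 C; viability read as ATP content by CellTiter-Glo luminescence.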
KB-V1 MDR tox: KB-V1 MDR subline cytotoxicity | Potency, µM (top dose mostly 46.1 µM), usual class: cytotoxic | 400,000 compounds, 3.4% hits | KB-V1 MDR cells viability, CellTiter-Glo, 72 h; note: nearly all actives have a fitted effect of over 60% in size
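Cytotoxicity via CellTiter-Glo luminescence after 72 h compound exposure at 37 degrees C. Cells: drug-selected KB-V1 line, DMEM phenol-red free plus 10% FBS. Compounds tested at multiple concentrations; normalized data fitted to concentration-effect curves.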
TDP1 cell noCPT: qHTS for Inhibitors of human tyrosyl-DNA phosphodiesterase 1 (TDP1): qHTS in cells in absence of CPT. DT40 Tdp1-/- hTDP1 cells, no CPT, ATP luminescence, 48 h. Potency, µM (top dose mostly 46.2 µM), actives largely listed as inhibitors. 420,000 compounds, 15% hits; note: nearly all actives have a fitted effect of over 55% in size
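Luminescent ATP content (CellTiter-Glo) served as the growth readout. Knockout chicken DT40 cells expressing human TDP1 were exposed to compounds without camptothecin for a minimum 48 hr at 37 °C.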
HT1080-NT tox: kills 2HG-producing HT-1080-NT fibrosarcoma cells | HT-1080-NT fibrosarcoma viability, CellTiter-Glo ATP luminescence, 48 h | Potency, µM (titrated, usually from 46.1 µM), usual class: cytotoxic | 360,000 compounds, 1.6% hits;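 note: NT is the 2HG producing partner of a matched IDH1 knockdown line; nearly all actives have a fitted effect of over 55% in size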
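Read-out is CellTiter-Glo luminescence after 10 minutes at room temperature, following 48 hours' compound treatment of HT-1080-NT cells (750 cells/well, RPMI, 5% FBS, 37 degrees C).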
HT1080 IDH1KD tx: kills HT-1080 cells with IDH1 knockdown; 360,000 compounds, 2% hits; HT-1080 IDH1 knockdown viability, ATP luminescence, 48 h; AID 686971; Potency, µM (highest dose often 46.1 µM), usual class: cytotoxic
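Luminescent ATP read-out (CellTiter-Glo, 10 min at room temperature) after 48 h compound exposure at 37 °C gave viability of IDH1-knockdown HT-1080 cells. Activity was normalised to DMSO and cell-free wells, then fitted as concentration-response curves.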
Numbers stand for hits; – = inactive; ? = inconclusive; · = no result shown. Hits are enriched below; roughly 19% of the tested compounds scored in any of these assays. Calls come from the whole dose curve; as a rule, active = well fitted curve in the direction sought with a large enough effect; inconclusive = small, poorly fitted or top-dose-only effect, or another doubt; inactive = no such curve, though single readings can be large; an effect the other way counts as inactive or inconclusive.

SMILES	KB-3-1 cytotox	TDP1 cell CPT	KB-V1 MDR tox	TDP1 cell noCPT	HT1080-NT tox	HT1080 IDH1KD tx
O=C(CC(c1ccccc1)c1ccccc1)N1CCN(c2ccccn2)CC1	–	?	?	18.4µM	–	–
CCc1ccc(S(=O)(=O)c2nnn3c2nc(N2CCOCC2)c2sccc23)cc1	–	–	–	–	·	·
CCCCCCN1C[C@@H](n2cc(-c3ccc(F)cc3)nn2)[C@H](O)C[C@@H]1c1ccccc1	–	?	–	13µM	–	–
Cc1cc(C)cc(NC(=O)CCS(=O)(=O)c2cccc3nsnc23)c1	–	–	–	–	·	·
CCC(C)/C(C)=N/NC(=O)CNS(=O)(=O)c1ccc([N+](=O)[O-])cc1 (configuration not stated)	–	?	–	–	–	–
COc1cc(OC)c(NC(=O)N2CCC(CN3CCCC3)CC2)cc1Cl	·	–	·	–	·	·
COc1ccc(NC(=O)CN2C(=O)NC3(CCCC3)C2=O)c(OC)c1	–	–	–	–	–	–
CC(C)(C)c1ccc(C(O)c2ncc(-c3ccc4ccccc4c3)[nH]2)cc1 (configuration not stated)	–	?	–	18µM	?	?
COc1ccccc1CNC(=O)CCCCn1c(=O)c2ccccc2n(Cc2c(C)cc(C)cc2C)c1=O	–	–	?	–	·	·
COc1ccc(C(=O)N(c2c(C)cccc2C)C(COC(C)=O)COC(C)=O)cc1	–	?	–	?	–	–
CCN(c1ccccc1)S(=O)(=O)c1cc(C(=O)Nc2ccc(Br)cc2)ccc1F	?	21µM	?	21µM	?	?
S=c1[nH]nc(COc2ccc(Cl)cc2)n1C1CCCCC1	–	?	–	?	?	?
COc1ccc(C)cc1NC(=O)c1ccc2c(c1)nnn2C1CCCC1	–	?	–	?	·	·
Cc1ccc(S(=O)(=O)N(CCC(=O)N2CCOCC2)c2ccccc2)cc1	–	–	–	–	–	–
CN(C(=O)c1ccc(NC(=O)Cc2ccc([N+](=O)[O-])cc2)cc1)C1CCCC1	–	13µM	–	?	–	–
COc1ccc(NC2=C(C(C)=O)C(c3ccccc3)C(C(C)=O)C(C)(O)C2)cc1 (configuration not stated)	?	–	–	–	–	–
COC(=O)c1ccc(N2C(c3ccsc3)=Cc3cc4c(cc3C2CC(=O)c2ccco2)OCO4)cc1 (configuration not stated)	?	21µM	?	15µM	?	?
Cc1cc(/C=C(\C#N)C(=O)Nc2ccccc2)c(C)n1-c1ccc2c(c1)OCO2	–	?	?	16.4µM	?	?
CCOC(=O)N1CCN(c2c(N3CCN(c4cccc(C(F)(F)F)c4)CC3)c(=O)c2=O)CC1	–	–	–	–	–	–
Cc1ccc(S(=O)(=O)N2CCC(C(=O)Nc3ccc(S(=O)(=O)N4CCCC4)cc3)CC2)cc1	–	?	–	14.6µM	–	–
COc1ccc(CN(Cc2ccccc2)C(=O)c2ccco2)cc1COc1ccc(NC(C)=O)cc1	·	?	·	?	–	–
Cc1ccc2nc(SCc3ccc([N+](=O)[O-])cc3)[nH]c2c1	?	?	16µM	?	?	?
CC(OC(=O)CCC1CCCCC1)C(=O)Nc1ccc(S(N)(=O)=O)cc1 (configuration not stated)	–	–	–	–	–	–
CC1=C(C(=O)N(C)C)CC(CC(=O)NC2CCCCC2)C(=O)N1CCCN1CCCC1=O (configuration not stated)	–	–	–	–	–	–
CN(Cc1ccccc1)C(=O)c1ccc2c(c1)N(Cc1ccccc1F)C(=O)c1ccccc1S2(=O)=O	–	?	–	9.2µM	·	·
SMILES	KB-3-1 cytotox	TDP1 cell CPT	KB-V1 MDR tox	TDP1 cell noCPT	HT1080-NT tox	HT1080 IDH1KD tx
CCN(C[C@H]1N[C@@](Cc2ccccc2)(C(=O)OC)[C@H]2C(=O)N(Cc3ccccc3)C(=O)[C@@H]12)C(=O)Nc1ccc(Cl)cc1	?	?	?	18µM	?	?
Cc1cccnc1CNC(=O)C1CCC(=O)N(CCc2cccc(F)c2)C1 (configuration not stated)	–	–	–	–	–	–
O=C(Nc1cccc(C(F)(F)F)c1)c1cccnc1NCCO	–	–	–	–	–	–
COc1cccc(CNC(=O)c2cc3c(=O)oc4ccc(C)cc4c3s2)c1	–	?	–	20.6µM	·	·
Cc1ccc(CN2CCC(CNC(=O)c3cnn(-c4ccccc4)c3C3CCN(C(=O)OC(C)(C)C)CC3)CC2)cc1	–	15µM	–	15µM	·	·
Cc1ccc2c(c1)N(CC(=O)NC1CCC(C)CC1)C(=O)CO2 (configuration not stated)	–	–	–	–	–	–
CN(CC(=O)NNC(=O)CNC(=O)c1ccccc1F)S(=O)(=O)c1ccc(Cl)cc1	–	–	–	–	–	–
CCOc1ccc(NC(=O)CN(C)C(=O)c2ccc(COc3ccccc3)o2)cc1OCC	–	–	–	–	–	–
C=CCN(CC=C)CC(=O)Nn1c(C)ccc1C	–	–	–	?	–	–
CCOCCCNC(=O)c1ccc2c(c1)ncn2-c1ccc(C)cc1C	–	–	–	16.4µM	–	–
COc1ccc(-n2c(=O)c(-c3cccs3)nc3cnc(OC)nc32)cc1	·	–	·	?	·	·
Cc1cccc(OCC(=O)N(Cc2ccc(C(C)(C)C)cc2)Cc2ccco2)c1	·	21µM	·	10µM	·	·
Cc1ccc(S(=O)(=O)NCc2ccc(C(=O)NCCN(Cc3ccccc3)C(C)C)cc2)cc1	?	?	–	16µM	?	?
COCCCN1C(=O)C(CC(=O)NC(c2ccccc2)c2ccccc2)CC(C(=O)N2CCCCCC2)=C1C (configuration not stated)	–	?	?	?	–	–
CCN1CCN(CCCNC(=O)c2ccc(/C=C3/Sc4ccccc4N(Cc4ccccc4F)C3=O)cc2)CC1	?	16µM	–	15µM	18µM	15µM
O=C(Cc1ccc(NC(=O)N2CCCCc3ccccc32)cc1)NCc1ccccc1	–	23.1µM	–	23.1µM	·	·
Cc1ccc(-c2nnc(SCc3ccc(C#N)cc3)n2Cc2ccco2)cc1	–	25.9µM	–	?	–	–
CCCS(=O)(=O)c1c(S(=O)(=O)CCC)c2c(N)cccn2c1C(=O)c1ccc(Br)cc1	–	16µM	–	?	–	–
